The results in this text go back to PubChem BioAssay.

Test [1] in a line: Wnt pathway potentiators raising nuclear beta-catenin – imaging, WNT3A-conditioned medium, mouse C2C12, NPC library, primary screen (AID 1117326; in the data active = nuclear beta-catenin stimulation mostly above about 4.2%, no sharp cut-off; inactive = mostly below about 10%). The note with it: stronger effect = higher value.
A short description of test [2]: growth inhibition of GSK3B-pretreated HCT116 cells – cell-based, CellTiter-Glo, 0.2 to 20 µM (AID 1117336;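 active = compounds lowering colon cancer cell viability after pretreatment blocking the GSK3B kinase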). The note with it: HCT116 viability after GSK3B inhibitor, at 20 µM, stronger effect = higher value.
Test [3] is described as follows: HCT116 colon cancer cell growth inhibition, primary screen, CellTiter-Glo luminescence, NPC library (AID 1117342;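 active = compounds that lower survival of HCT116 colon cancer cells in the luminescence readout, no numeric limit stated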). Conditions: at 20 µM (top of the series).
Test [4] can be described thus: reduced SW480 viability measured with CellTiter-Glo, NPC library, primary (AID 1117343;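 active = compounds that lower viability of the colon cancer cells in the luminescence readout, with no numeric limit stated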). The note with it: CellTiter-Glo luminescence; at 20 µM (top of the series) unless noted. A general note: In ATP-based viability assays light output follows the ATP content of the culture.
Test [5] is described as follows: NPC library primary testing for decreased DLD-1 cell viability via CellTiter-Glo (AID 1117346;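 active = compounds that lower survival of DLD-1 colon cancer cells in the luminescence readout, no cutoff given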). The note with it: DLD-1 viability, CellTiter-Glo luminescence; at 20 µM (top of the series).
A short description of test [6]: viability loss with induced miR-34 in A549 – imaging, A549 dox-inducible miR-34, nuclei and caspase counts, primary screen (AID 1347080;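 active = compounds whose cell count with miR-34 switched on is under 0.7 times the count with it off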). The note with it: A549 miR-34 inducible, Hoechst nuclei count, 48 h.
Test [7] in a line: MELAS cybrid and Rieske KO viability enhancers – cell-based, MELAS cybrids, Rieske KO mouse fibroblasts, CellTiter-Glo, primary screen (AID 1508586;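 active = mean z-score across replicates of 1.96 or higher in either the MELAS or the Rieske mutant cell line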;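 note: z relative to plate mean and SD of compound and empty wells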). Conditions: low glucose.
Test [8] is described as follows: drug combination growth inhibition, ovarian cancer – cell-based, oncology-focused library, rucaparib conditional, profiling panel (AID 1508598). The note with it: patient-derived ovarian cancer cells, CellTiter-Glo viability, 144 h, stronger effect = lower value.
A short description of test [9]: compounds altering viability of human ES cells (AID 493140; call rule not given here;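 note: cells exposed to compounds for four days before counting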). Conditions: human embryonic stem cell survival screen; stronger effect = higher value.
Test [10] is described as follows: stimulators of insulin release from INS-1E, primary screen, cell-based, 5 mM glucose, NPC library (AID 1117329;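 active = compound raises insulin release from rat beta cells at 5 mM glucose, no numeric limit stated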). Conditions: rat INS-1E insulin secretion, at 10 µM, stronger effect = higher value.
The nature of test [11]: inhibition of endothelial tube formation, primary screen, imaging, VEGF stimulated, CD31 staining, tube area, NPC library (AID 1117340;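 active = compound that reduces growth-factor-driven endothelial tube area in a mixed cell culture, no cutoff stated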). The note with it: VEGF-stimulated ADSC/ECFC co-culture, at 10 µM, stronger effect = higher value.
A short description of test [12]: GLP1 release stimulators, primary, NCI-H716, NPC library (AID 1117341;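 active = compound raises GLP1 secretion from the human gut endocrine cells, with no numeric limit stated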). Conditions: NCI-H716 cells, at 10 µM, stronger effect = higher value.
The target in test [13] is 6-phosphogluconate dehydrogenase, decarboxylating (Homo sapiens) (UniProt P52209). Description: inhibition of human phosphogluconate dehydrogenase – biochemical, recombinant enzyme, NADPH absorbance, primary screen (AID 1159550;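 active = at least 20% inhibition of 6-phosphogluconate dehydrogenase activity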). Conditions: recombinant 6PGD, NADPH absorbance 341 nm; at 10 µM; stronger effect = higher value.
6-phosphogluconate dehydrogenase, decarboxylating (Homo sapiens), sequence (P52209 whole entry, looked up): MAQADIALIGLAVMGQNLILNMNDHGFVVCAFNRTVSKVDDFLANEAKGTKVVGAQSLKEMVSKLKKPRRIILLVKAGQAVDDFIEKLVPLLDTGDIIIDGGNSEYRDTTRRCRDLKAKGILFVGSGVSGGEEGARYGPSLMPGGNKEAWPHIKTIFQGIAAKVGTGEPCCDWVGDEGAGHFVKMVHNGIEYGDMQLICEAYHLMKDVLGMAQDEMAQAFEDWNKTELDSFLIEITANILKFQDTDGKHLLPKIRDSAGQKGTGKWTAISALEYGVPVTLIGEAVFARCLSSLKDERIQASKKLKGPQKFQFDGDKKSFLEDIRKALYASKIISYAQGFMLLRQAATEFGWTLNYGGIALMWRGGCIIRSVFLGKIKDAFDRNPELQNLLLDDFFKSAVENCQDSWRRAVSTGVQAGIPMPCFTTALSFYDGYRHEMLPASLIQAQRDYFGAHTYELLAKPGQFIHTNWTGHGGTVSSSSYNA
Test [14] is described as follows: modulation of C. elegans fzo-1 (AID 1259413; call rule not given here;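 note: fzo-1 mutant C. elegans worms in liquid wells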). The note with it: C. elegans fzo-1 modulator screen, mean read-out; stronger effect = higher value.
Test [15] in a line: EMT-state selective cytotoxicity in co-culture – imaging, PC-3E GFP, TEM4-18 mCherry, primary screen (AID 1345086;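 active = compounds killing one labelled cell type while sparing the other, by normalised counts and ratio limits, not self-fluorescent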;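 for all read-outs here: cells exposed to compound for 72 h before imaging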;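 for red/green cell ratio (normalised): normalised mesenchymal count divided by normalised epithelial count so high means epithelial killing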). Conditions: PC-3E GFP / TEM4-18 mCherry co-culture, imaging cell counts, at 1 µM; for red/green cell ratio (normalised): actives lie on both sides, counts scaled to control wells, 1 = unselective.
Test [16] concerns the target NAD(+) hydrolase SARM1 (Homo sapiens) (UniProt Q6SZW1). Description: blocking NAD cleavage by SARM1 SAM-TIR – cell lysate, NAD-Glo luminescence (AID 1508614;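 active = compound whose remaining NAD level is above about 45 nM, limit read from the data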;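 note: higher remaining NAD means stronger inhibition of SARM1 NADase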). The note with it: SAM-TIR HEK293T lysate NADase, at 1 µM, stronger effect = higher value.
Test [17] deals with Mitogen-activated protein kinase 7 (Homo sapiens) (UniProt Q13164). Description: Gal4-ERK5 driven luciferase induction – cell-based, HTS, primary screen (AID 1508626;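 active = luciferase signal above three times the same-plate solvent-only control wells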;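 note: luciferase driven by Gal4-ERK5 fusion binding five Gal4 sites before minimal TATA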). The note with it: HeLa Gal4-ERK5 transactivation, 18 h, at 5 µM, stronger effect = higher value.
Mitogen-activated protein kinase 7 (Homo sapiens), sequence (Q13164 whole entry, looked up, the tested form may be a part): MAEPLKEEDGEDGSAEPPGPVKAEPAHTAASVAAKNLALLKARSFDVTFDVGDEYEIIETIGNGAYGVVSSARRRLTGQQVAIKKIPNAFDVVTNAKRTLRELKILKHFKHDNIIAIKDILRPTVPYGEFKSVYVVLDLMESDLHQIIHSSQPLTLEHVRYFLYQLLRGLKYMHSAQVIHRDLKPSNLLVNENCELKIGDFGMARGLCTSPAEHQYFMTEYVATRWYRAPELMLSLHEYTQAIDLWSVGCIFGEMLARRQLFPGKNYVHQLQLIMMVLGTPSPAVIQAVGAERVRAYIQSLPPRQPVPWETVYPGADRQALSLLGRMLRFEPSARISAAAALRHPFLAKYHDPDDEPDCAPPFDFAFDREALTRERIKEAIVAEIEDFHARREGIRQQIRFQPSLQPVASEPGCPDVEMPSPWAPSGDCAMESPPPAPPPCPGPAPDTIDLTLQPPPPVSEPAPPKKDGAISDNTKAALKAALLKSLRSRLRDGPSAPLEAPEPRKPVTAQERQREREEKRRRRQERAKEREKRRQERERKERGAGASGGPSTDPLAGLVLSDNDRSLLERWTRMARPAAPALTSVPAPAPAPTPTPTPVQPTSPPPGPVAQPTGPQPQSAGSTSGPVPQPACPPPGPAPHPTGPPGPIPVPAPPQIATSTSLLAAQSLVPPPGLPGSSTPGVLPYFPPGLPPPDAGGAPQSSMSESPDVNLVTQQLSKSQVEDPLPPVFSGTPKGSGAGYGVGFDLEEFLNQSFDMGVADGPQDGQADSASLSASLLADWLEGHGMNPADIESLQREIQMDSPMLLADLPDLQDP
Test [18] can be described thus: galactose survival enhancers in mitochondrial complex I cybrids – cell-based, galactose medium, ATP luminescence, primary screen (AID 1645843;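 active = z-score of at least 1.8 in each of two replicates, scored against plate mean and spread of sample wells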;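 note: positive z means more ATP and so rescue of galactose-driven cybrid death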). Conditions: complex I mutant cybrid cells, 72 h, stronger effect = higher value.
Setting [19] is: stronger effect = lower value, cell number ratio, induced over uninduced.
The mark [20] stands for this setting: measured here: relative caspase fold change +Dox/-Dox.
[21] abbreviates: measured here: total cells with miR-34 induction, stronger effect = lower value.
Setting [22] is: measured here: total cells without miR-34 induction.
Setting [23] is: MELAS cybrid survival, CellTiter-Glo 48 h, stronger effect = higher value.
The mark [24] stands for this setting: Rieske KO mouse fibroblast survival, CellTiter-Glo 72 h.
[25] abbreviates: measured here: epithelial PC-3E GFP cell survival.
The mark [26] stands for this setting: measured here: mesenchymal TEM4-18 mCherry cell survival.

Where “and” joins values, the source holds several entries; their conditions need not be identical. Equal entries are not always repeated. Calls of active or inactive are those of the source.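 Rule for the calls, unless noted: active = normalized viability below 100% at a tested concentration; inactive = the rest.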

NAD(+) hydrolase SARM1 (Homo sapiens), sequence (Q6SZW1 whole entry, looked up, the tested form may be a part): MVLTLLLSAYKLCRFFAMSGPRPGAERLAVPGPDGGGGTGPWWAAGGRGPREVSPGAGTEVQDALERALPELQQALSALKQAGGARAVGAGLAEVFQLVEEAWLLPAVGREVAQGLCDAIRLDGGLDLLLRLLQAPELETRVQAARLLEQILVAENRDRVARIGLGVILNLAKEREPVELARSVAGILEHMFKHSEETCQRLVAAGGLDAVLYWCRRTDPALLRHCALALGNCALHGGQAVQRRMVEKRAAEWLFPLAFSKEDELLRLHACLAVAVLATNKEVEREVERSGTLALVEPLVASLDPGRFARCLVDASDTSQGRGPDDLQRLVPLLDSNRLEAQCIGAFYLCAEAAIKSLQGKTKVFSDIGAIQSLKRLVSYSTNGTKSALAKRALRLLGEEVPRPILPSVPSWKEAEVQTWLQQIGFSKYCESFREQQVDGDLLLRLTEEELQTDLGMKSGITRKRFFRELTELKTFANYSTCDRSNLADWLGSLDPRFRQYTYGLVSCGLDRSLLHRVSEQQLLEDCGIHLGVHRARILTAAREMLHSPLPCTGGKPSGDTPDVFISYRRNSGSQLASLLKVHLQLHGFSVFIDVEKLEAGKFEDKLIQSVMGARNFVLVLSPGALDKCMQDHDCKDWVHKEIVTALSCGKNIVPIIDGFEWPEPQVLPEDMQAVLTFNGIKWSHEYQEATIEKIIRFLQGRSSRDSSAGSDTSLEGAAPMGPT

Turning to `Cc1ccc(-n2nc(C(C)(C)C)cc2NC(=O)Nc2ccc(OCCN3CCOCC3)c3ccccc23)cc1`, the nuclear beta-catenin stimulation in test [1] (at 10 µM) is 13.4% (inactive); in [1] (stimulation, at 2 µM), 7%. Further, in test [2], the viability decrease was 73% (active). Besides, the inhibition of viability in [3] was 66.5% (active). For the same compound, the viability decrease (inhibition) is 64.1% (active) in test [4] and 31% (inactive) in [5]. In addition, the fold change in [6] (setting [19]) was 0.925 (inactive); in test [6] (setting [20]), 0.866. In addition, the cell count in [6] (setting [21]) came out at 7750; in [6] (setting [22]), 8380. Also, the z-score in test [7] (setting [23]) was -0.536 (inactive); in test [7] (setting [24]), -0.851. Moreover, the viability (as a rule, a read-out of living cells in per cent, often relative to untreated cells) in [8] (at 0.000305 µM, OCI-C5x cells, with rucaparib 10 µM, 100% = cells with rucaparib alone) was 105% (inactive); in [8] (at 0.000305 µM, OCI-C5x cells, without rucaparib), 123% (inactive); in test [8] (at 0.000305 µM, OCI-P5x cells, with rucaparib 20 µM, 100% = cells with rucaparib alone), 112% (inactive); in test [8] (at 0.000305 µM, OCI-P5x cells, without rucaparib), 115% (inactive); in [8] (at 0.00122 µM, OCI-C5x cells, with rucaparib 10 µM, 100% = cells with rucaparib alone), 97.2% (active); in test [8] (at 0.00122 µM, OCI-C5x cells, without rucaparib) it was 113% (inactive). In addition, the viability in test [8] (at 0.00122 µM, OCI-P5x cells, with rucaparib 20 µM, 100% = cells with rucaparib alone) is 97.9% (active); in test [8] (at 0.00122 µM, OCI-P5x cells, without rucaparib), 104% (inactive); in test [8] (at 0.00488 µM, OCI-C5x cells, with rucaparib 10 µM, 100% = cells with rucaparib alone) it was 106% (inactive); in [8] (at 0.00488 µM, OCI-C5x cells, without rucaparib), 116% (inactive); in test [8] (at 0.00488 µM, OCI-P5x cells, with rucaparib 20 µM, 100% = cells with rucaparib alone) it was 91.6% (active); in test [8] (at 0.00488 µM, OCI-P5x cells, without rucaparib), 111% (inactive). In addition, the viability was 105% (inactive) in test [8] (at 0.0195 µM, OCI-C5x cells, with rucaparib 10 µM, 100% = cells with rucaparib alone); 120% (inactive) in [8] (at 0.0195 µM, OCI-C5x cells, without rucaparib); 101% (inactive) in test [8] (at 0.0195 µM, OCI-P5x cells, with rucaparib 20 µM, 100% = cells with rucaparib alone); 108% (inactive) in [8] (at 0.0195 µM, OCI-P5x cells, without rucaparib); 100% (inactive) in [8] (at 0.0781 µM, OCI-C5x cells, with rucaparib 10 µM, 100% = cells with rucaparib alone); 107% (inactive) in test [8] (at 0.0781 µM, OCI-C5x cells, without rucaparib). For the same compound, the viability was 108% (inactive) in test [8] (at 0.0781 µM, OCI-P5x cells, with rucaparib 20 µM, 100% = cells with rucaparib alone); 109% (inactive) in test [8] (at 0.0781 µM, OCI-P5x cells, without rucaparib); 107% (inactive) in [8] (at 0.313 µM, OCI-C5x cells, with rucaparib 10 µM, 100% = cells with rucaparib alone); 114% (inactive) in test [8] (at 0.313 µM, OCI-C5x cells, without rucaparib); 97.2% (active) in test [8] (at 0.313 µM, OCI-P5x cells, with rucaparib 20 µM, 100% = cells with rucaparib alone); 101% (inactive) in test [8] (at 0.313 µM, OCI-P5x cells, without rucaparib). Further, the viability in test [8] (at 1.25 µM, OCI-C5x cells, with rucaparib 10 µM, 100% = cells with rucaparib alone) was 107% (inactive); in [8] (at 1.25 µM, OCI-C5x cells, without rucaparib) it was 115% (inactive); in [8] (at 1.25 µM, OCI-P5x cells, with rucaparib 20 µM, 100% = cells with rucaparib alone) it was 96.1% (active); in test [8] (at 1.25 µM, OCI-P5x cells, without rucaparib), 95.3% (active); in test [8] (at 5 µM, OCI-C5x cells, with rucaparib 10 µM, 100% = cells with rucaparib alone) it was 117% (inactive); in [8] (at 5 µM, OCI-C5x cells, without rucaparib), 144% (inactive). Besides, the viability in [8] (at 5 µM, OCI-P5x cells, with rucaparib 20 µM, 100% = cells with rucaparib alone) was 96.1% (active); in test [8] (at 5 µM, OCI-P5x cells, without rucaparib), 94.8% (active).
As for `CC(C)(C)NCC(O)c1ccc(O)c(CO)c1` (stereo unspecified), the survival in [9] was 26.5 (inactive). Besides, the insulin secretion stimulation in [10] was 1.1% (inactive). Besides, in test [2], the viability decrease is -1.7% (inactive). Besides, the tube area decrease in [11] is -7.8% (inactive). Further, the GLP1 secretion stimulation in [12] is -1.8% (inactive). Also, the inhibition of viability in [3] is -1.7% (active). Also, the viability decrease (inhibition) in test [4] is -5.2% (inactive); in [5], -10% (inactive). Further, the inhibition (usually the relative decrease from the control value, in per cent) in test [13] was 0.167% (inactive). Also, the mean signal in test [14] was 230 (inactive). In addition, in test [15], the red/green cell ratio (normalised) was 0.85 (inactive). Moreover, the results for the normalised cell number in test [15] (setting [25]) and in test [15] (setting [26]) were 1.18 and 1, respectively. For the same compound, the z-score in test [7] (setting [23]) is 0.679 (inactive) and -0.995 (inactive); in test [7] (setting [24]), 0.164 and -0.427; in test [18] it was 0.105 (inactive) and 0.825 (inactive) and 0.82 (inactive). Moreover, in test [16], the remaining NAD is 10 nM (inactive). Besides, the luciferase signal in test [17] is 32 AU (inactive).
Turning to `COC(=O)C1=C(C)NC(C)=C(C(=O)OCCN(C)Cc2ccccc2)C1c1cccc([N+](=O)[O-])c1` (stereo unspecified), the survival in test [9] is 2.33 (inactive). The insulin secretion stimulation in test [10] is 2.9% (inactive). Also, the viability decrease in [2] is 91.4% (active). In addition, the tube area decrease in [11] was 14.2% (inactive). Moreover, the GLP1 secretion stimulation in [12] is -2.4% (inactive). In [3], the inhibition of viability is 104% (active). The viability decrease (inhibition) is 126% (active) in test [4] and 84.9% (active) in [5]. For the same compound, the inhibition in test [13] is -13.8% (inactive). Moreover, the mean signal in [14] was 246 (inactive). Moreover, the red/green cell ratio (normalised) in test [15] was 0.81 (inactive). In addition, the normalised cell number in test [15] (setting [25]) worked out at 1.09; in test [15] (setting [26]), 0.89. The z-score is -0.48 (inactive) and -0.0308 (inactive) and 0.219 (inactive) in [7] (setting [23]); -0.154 and -0.712 and 0.12 in [7] (setting [24]); -1.29 (inactive) and -1.5 (inactive) and 0.665 (inactive) in test [18]. Besides, the remaining NAD in test [16] was 10 nM (inactive). The luciferase signal in test [17] is 48 AU (inactive).
As to `CCN(CC)CCOc1ccc(Cc2ccccc2)cc1`, the nuclear beta-catenin stimulation in [1] (at 10 µM) was 2.1% (inactive); in [1] (stimulation, at 2 µM) it was 14.6%. The viability decrease in test [2] is 67.3% (active). The inhibition of viability in test [3] was 67.4% (active). The viability decrease (inhibition) in test [4] was 83.4% (active); in test [5], 55.9% (active). Moreover, the fold change was 0.97 (inactive) in [6] (setting [19]) and 0.737 in [6] (setting [20]). Further, the cell count in [6] (setting [21]) was 8340; in test [6] (setting [22]) it was 8600. In [18], the z-score was -0.96 (inactive).
